Measured values published in the supplement of paper PMC6555819.

Key:
Assay in all cases: PBM binding z-score (relative to random genomic background probes); higher = stronger binding; sequences stand for … in GC…GCGATTGACAGCGTAGAATGAAGG
[1] = tested on: RARb homodimer (NR concentration 270 nM)
In short: (§1)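 Random background probes are the reference for binding z-scores. These scores derive from regression-normalized fluorescence on custom Agilent 4×180K protein-binding microarrays incubated 1 h with ligand-free nuclear receptor dimers. Binding was detected with antibodies against each partner (one per run).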

[2] = tested on: RARg:RXRa (NR concentration 270 nM, RXRa partner concentration 90 nM)
In short: as §1

[3] = tested on: RARg homodimer (NR concentration 270 nM)
In short: as §1

[4] = tested on: RXRa DBDmut IVT, anti-RXR (DBD mutation: RXRa K156A/R161A, NR concentration 90 nM)
In short: as §1

[5] = tested on: RXRa homodimer (NR concentration 180 nM)
In short: as §1

[6] = tested on: THRa:RXRa (NR concentration 90 nM, RXRa partner concentration 90 nM)
In short: as §1

[7] = tested on: THRa homodimer (NR concentration 90 nM)
In short: as §1

[8] = tested on: VDR homodimer (NR concentration 270 nM)
In short: as §1

Sequence	PBM binding z-score [1]	PBM binding z-score [2]	PBM binding z-score [3]	PBM binding z-score [4]	PBM binding z-score [5]	PBM binding z-score [6]	PBM binding z-score [7]	PBM binding z-score [8]
CAGCCTAGGGCAGGGCCAGTATAGGAGGAACGTT	0.0483	-0.0952	0.654	-1.36	-0.507	-0.901	-0.998	-0.621
TCGAGTAGGTTAGGGCCATTCAGAATGGCGTCGA	0.309	-0.0137	0.11	-0.0874	0.299	0.672	-0.173	-0.211
GATACAGGGACAAGGCCAGAGTACGCGTATTGAT	0.843	0.288	1.06	-0.24	0.00121	0.874	0.292	0.46
CCTTACGGGTCACGAGGTTATAGCTCGACGAGCG	3.93	6.04	5.15	1.74	6.98	3.73	0.989	1.76
ATATGTAGGTTAAGGGTCATTCGGGTTGGTTCGC	3.7	4.87	3.3	2.32	6.11	3.39	1.95	5.4
TAGCCTAGGTCATGAGCCAGTATACCACGCGAAC	2.5	4.1	3.99	0.516	3.37	2.97	1.01	0.409
ATCTCTAGGGAACAAGTTCAGTGAAAGAGAGGAC	1.49	0.977	1.13	0.71	0.649	0.823	0.263	2.43
CAAACTAGGTCACGGTCAAAGTCGGTTTGTGCCA	4.62	4.99	5.89	2.12	3.82	3.94	2.34	1.7
AGAATGAGGCTATACGTAGATCAGGGAAGAAAGT	-0.0625	0.222	0.232	-0.0879	-0.0272	0.084	-0.165	-0.0917
ACTTACGGGTCAACGAGGTTATAGCACGCGTATA	3.53	5.57	5.3	2.71	6.39	4.01	1.25	3.96
CGAACTAGGTCAAGGACATTGAATCTCCGCACGC	3.12	3.91	4.46	1.62	2.91	3.16	2.43	1.13
TCTTGTAGATCAAGCAGGTTAAGTAAGCCTGAGT	0.0988	-0.201	-0.463	0.439	0.0943	0.33	-0.503	-0.0277
TCTGCTAGGTCAACGATGGTCAGCTCATCTGCTA	3.24	3.91	4.62	1.05	2.41	3.15	0.671	-0.436
CAAACTAGGTCAAAGTTCAAAGTCGAGCCAACCA	4.52	7.71	6.23	3.95	8.77	4.23	1.21	4.43
AGTCAAAGTTCAGGACAAGGTAACGTAAAGCACG	3.29	5.05	5.13	3.14	3.26	4.05	2.59	2.15
AGTCAAAGTTCAGGATGAGGTAACGTAAAGCACG	3.38	4.78	4.82	2.73	3.26	4.21	1.73	2.09
TAGCCAAGGTCATGCGGGCCAGTATAGTGTCGGC	4.42	5.81	5.79	2.88	5.47	4.14	2.91	3.39
AGAATGAGGTTATACGTAGATCAGGGCAGAAAGT	1.33	1.72	1.08	1.89	2.36	2.43	1.05	1.47
TGTTGTAGATCAAAGGTTAAGAAAGCCGAAGCCT	1.46	2.08	1.36	-0.391	2.85	1.34	-0.597	-0.249

Sequence	PBM binding z-score [1]	PBM binding z-score [2]	PBM binding z-score [3]	PBM binding z-score [4]	PBM binding z-score [5]	PBM binding z-score [6]	PBM binding z-score [7]	PBM binding z-score [8]
TCTCGAAGGACACGAAGGTCAGAGCTTTCCAGAG	3.75	2.99	3.73	0.817	1.94	2.03	0.331	0.435
TGTGAAAGTTCAAAGGTAACGTAAGTATCCACAC	3.75	5.88	5.56	4.17	7	3.13	0.137	3.9
TCGAGTAGGTTACCAATGGGGCATTCAGCTTTCT	0.636	1.2	0.445	0.401	0.5	0.261	-0.612	-0.59
AGAACGAGGCCAATGAGTTGATAGCACGGGTGGC	0.127	0.169	0.718	1.01	0.286	0.223	0.00356	1.71
CGTCCAAGGTCAGAGAGGTCAGTGCATGCCGAGT	5.13	6.03	6.95	3.49	5.11	4.21	2.91	6.02
GCTATTAGTTGAAAGGGCAACCTAATGATTCTCG	2.01	1.35	1.38	0.966	1.24	0.901	-0.0101	0.284
TCATATAGGTAACTGCTAGGTGAAAGTCCGATCT	0.607	0.501	0.315	1.53	0.853	1.43	0.668	0.0262
GCTATTAGTTGAAAGGTCAACCGAATGATTCTCG	5.01	6.07	5.57	1.88	7.11	3.83	1.41	2.06
ACTTACGGGTCAACGCGGTTATAGCACGCGTATA	3.18	5.42	5.07	1.88	5.68	2.97	0.345	1.45
CCGCGGAGGACAACAGGAGGTCAGAGCTGCCAGA	3.47	3.63	3.65	0.503	1.98	2.83	1.18	1.55
GCATATAGCTAATACAAGGTGAAAGTCCGATTGT	0.396	0.366	0.451	0.494	0.476	1.43	0.866	0.162
TCGAGTAGCTTAGGGGCATTCAGAATGGCGTCGA	0.0653	-0.284	-0.446	0.27	0.216	0.657	-0.487	0.282
TCATATAGGAAAAGGTGAAAGTCGAACGATATGA	1.17	1.38	1.12	1.03	1.86	0.964	-0.616	0.135
TCTTGTAGATCAATAGAGGTTAAGACAGTGCGCT	1.01	0.969	0.534	0.854	1.44	2.36	-0.216	0.0474
GCTTGTAGATCAAGGCTAAGAAAGACTAAGCTAA	-0.854	-0.533	-0.429	-0.427	-0.497	-0.5	-1.37	-0.708
ATCTCTAGGTAACGAAGTTCAGTGAATGCCGAAC	1.38	0.591	0.883	0.137	0.413	0.946	0.14	1.27
CCTCGGAGGACAACAGGAGGTCGGAGCTGCCAGA	1.42	1.08	1.36	0.0321	0.223	1.35	0.0235	0.16
CCTTACGGGTCACTGCAGGTTATAGCATCGGAGT	3.23	4.87	4.67	1.59	5.03	4.41	0.184	1.17
CCGACTGGGGCACGGTTACCATAACGCACAGCCA	0.696	0.548	1.13	-1.14	0.163	-0.214	-0.521	-0.442

Sequence	PBM binding z-score [1]	PBM binding z-score [2]	PBM binding z-score [3]	PBM binding z-score [4]	PBM binding z-score [5]	PBM binding z-score [6]	PBM binding z-score [7]	PBM binding z-score [8]
CCTCGGAGGGCAGAAGGTCAGAGCTGTCCGCTTT	3.76	4.71	4.01	-0.118	2.82	1.47	-0.593	-0.355
TCTAGCAGGCCAGAGGGTCACTCAGGAGGTACGG	2.75	2.62	1.67	0.0347	2.54	1.74	-0.132	0.271
GCAGACAGGTGAAACGCAGGTAACTCTGGGTGGC	-0.101	0.724	0.0252	-0.652	0.337	0.963	-0.802	-0.811
CCTACTGGGCCAAAAAGGTCAGTGATGCCGATAA	4.09	3.5	3.5	-0.472	2.87	2.11	0.0212	0.295
GTACCAAGGTGAATAGGTCGTTGGTGAGTAGGCG	1.93	2.86	1.13	-0.312	1.99	1.71	0.526	0.359
CTTACAGGGTCAGCTAGGCCAGAGTAGGGACGGC	3.2	4.47	4.97	1.83	4.42	2.97	0.729	0.875
CGAACTAGGTCAGAACACGACAGTGAAGGATGAT	1.84	2.55	3.06	0.593	1.39	1.31	0.186	-0.122
AGAATGAGGTTATTAAGATGAGGGAATTGCGGTC	0.734	1.15	0.922	1.9	1.87	2.08	0.746	1.16
TGTCAAAGTTCAAAGGTAACGTCAGTATCCACAC	4.03	6.26	5.87	4.29	6.96	3.51	-0.193	4.08
AGTCAAAGTTTACTAGGTAACGTAAGATTCAGCT	0.795	0.885	1.46	1.44	0.16	0.591	-0.0944	0.294
CCTACTGGGCCATTCGGAGGTCATTGATCATATG	3.37	3.59	2.55	0.347	2.38	2.83	1.58	3.03
CCTGCTAGGTCATGCTCAGCTAATCTACAGTATG	2.76	3.89	4.39	2.05	2.4	2.57	0.87	0.178
TGAATGAGGTTATAAGACCAGGGAACGTTGCAAA	0.0287	1.39	0.814	0.698	1.99	1.77	-0.0902	0.336
CGACCAAGGTCAATGCTAGGTCAGTGAAAGCATT	4.82	7.46	6.84	3.44	5.73	4.18	2.25	2.89
TTACCAAGGTGAAGGTCGTTTATCCCTCTGTAGA	1.99	1.2	1.11	0.869	1.49	2.5	1.18	1.61
TAGCCTAGGTCATCCAGGGGCCAGTATAGAAAGC	3.71	6.41	5.07	0.731	2.94	3.55	0.878	0.913
CGGCCAAGGTCAATGCTAGGTCAGTGAAAGCATT	4.9	7.57	6.96	3.65	5.16	4.29	2.46	2.22
CCTATTAGTTGACCATGAGGGCAACCGAAGCTCG	2.22	1.32	1.16	0.831	0.812	2.11	1.79	1.43
